Assay [1] is described as follows: NCI Yeast Anticancer Drug Screen. Data for the rad50 strain (AID 155).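 Also: 0% = growth of vehicle-only cultures of the same strain.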 To be noted: S. cerevisiae rad50 strain growth inhibition, hits give high values. In short, it runs like this:
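A DNA repair-deficient yeast mutant serves as the test organism; compound-induced growth inhibition is calculated against vehicle-treated cells.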

Assay [2] is described as follows: NCI Yeast Anticancer Drug Screen. Data for the mec2-1 strain (AID 157). To be noted: S. cerevisiae mec2-1 strain, hits give high values. The essentials:
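Strain: mec2-1 (DNA repair/cell cycle alteration). Compound exposure, then growth measured; inhibition expressed relative to vehicle.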

Assay [3] in a line: NCI Yeast Anticancer Drug Screen. Data for the sgs1 mgt1 strain (AID 161).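 Also: 0% = growth of cultures given vehicle only.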 The following applies: S. cerevisiae sgs1 mgt1 strain, hits give high values. The essentials: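 Genetically altered yeast, compound exposure, growth inhibition relative to vehicle.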
Assay [4] can be described thus: NCI Yeast Anticancer Drug Screen. Data for the cln2 rad14 strain (AID 165).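 Also: 0% = growth equal to vehicle treated cultures.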 The following applies: S. cerevisiae cln2 rad14 strain, hits give high values. In short, it runs like this:
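Compounds are applied to the cln2 rad14 yeast strain, and growth is then compared with that of vehicle-treated cultures to give inhibition.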

Assay [5] is described as follows: NCI Yeast Anticancer Drug Screen. Data for the bub3 strain (AID 167). The following applies: S. cerevisiae bub3 mutant strain, hits give high values. The essentials: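 Inhibition values come from growth of compound-treated mutant yeast normalised to vehicle-treated controls.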
Assay [6] can be described thus: NCI Yeast Anticancer Drug Screen. Data for the mlh1 rad18 strain (AID 175). To be noted: S. cerevisiae mlh1 rad18 strain growth inhibition, hits give high values. The essentials: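 Read-out is yeast growth inhibition, calculated against vehicle-only controls. The compound was applied to a strain engineered with DNA damage repair alterations.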
The mark [7] stands for this setting: at 5.0 µM (retest, dose inferred, filed as 0.5).
The mark [8] stands for this setting: at 50.0 µM (retest, dose inferred, filed as 5.0).

Data on 10 compounds can be found in PubChem BioAssay (NCI).

Compounds without any hit were thinned out: in the full panel of roughly 79,000, 15% have a hit. Unmarked numbers belong to inactive results. Activity calls are given as the source filed them. Rule as the data show it: active = growth inhibition above about 70%; inactive = the rest.

Turning to `C[C@@H]1CCC([C@@H](C)[C@H]2CC[C@H]3[C@@H]4CC[C@H]5C[C@@H](O)CC[C@]5(C)[C@H]4CC[C@]23C)=NC1`, the growth inhibition in assay [1] (setting [7]) was 73% (active); in assay [1] (setting [8]) it was 98% (active); in assay [1] (at 50.0 µM), 87.5% (active); in assay [2] (setting [7]), 60%; in assay [2] (setting [8]), 98% (active); in assay [2] (at 50.0 µM), 89% (active). Further, the growth inhibition is 90% (active) in assay [3] (setting [7]); 99% (active) in assay [3] (setting [8]); 91.6% (active) in assay [3] (at 50.0 µM); 60% in assay [4] (setting [7]); 98% (active) in assay [4] (setting [8]); 88.7% (active) in assay [4] (at 50.0 µM). In addition, the growth inhibition in assay [5] (setting [7]) is 84% (active); in assay [5] (setting [8]) it was 98% (active); in assay [5] (at 50.0 µM) it was 88.5% (active); in assay [6] (setting [7]), 95% (active); in assay [6] (setting [8]), 98% (active); in assay [6] (at 50.0 µM), 89% (active).
With `COc1ccc(/C=C2/C(=O)ON=C2C)cc1`, the growth inhibition in assay [1] (setting [7]) is 12%; in assay [1] (setting [8]), 10%; in assay [1] (at 50.0 µM), 76% (active); in assay [2] (setting [7]), 5%; in assay [2] (setting [8]), 41%; in assay [2] (at 50.0 µM) it was 45.8%. Besides, the growth inhibition in assay [3] (setting [7]) is -6%; in assay [3] (setting [8]), 29%; in assay [3] (at 50.0 µM), 41.8%; in assay [4] (setting [7]) it was -12%; in assay [4] (setting [8]) it was 26%; in assay [4] (at 50.0 µM) it was 46%. Moreover, the growth inhibition was 11% in assay [5] (setting [7]); 23% in assay [5] (setting [8]); 88.5% (active) in assay [5] (at 50.0 µM); 11% in assay [6] (setting [7]); 12% in assay [6] (setting [8]); 23.7% in assay [6] (at 50.0 µM).
Regarding `O=C1C=CC(=O)N1c1cccc2c1CCCC2`, the growth inhibition in assay [1] (setting [7]) is 99% (active); in assay [1] (setting [8]), 99% (active); in assay [1] (at 50.0 µM) it was 91.9% (active); in assay [2] (setting [7]), 100% (active); in assay [2] (setting [8]), 100% (active); in assay [2] (at 50.0 µM), 93.8% (active). Further, the growth inhibition was 100% (active) in assay [3] (setting [7]); 99% (active) in assay [3] (setting [8]); 94.7% (active) in assay [3] (at 50.0 µM); 99% (active) in assay [4] (setting [7]); 99% (active) in assay [4] (setting [8]); 93.5% (active) in assay [4] (at 50.0 µM). The growth inhibition in assay [5] (setting [7]) is 100% (active); in assay [5] (setting [8]), 99% (active); in assay [5] (at 50.0 µM) it was 93.6% (active); in assay [6] (setting [7]), 99% (active); in assay [6] (setting [8]), 99% (active); in assay [6] (at 50.0 µM), 93.1% (active).
As to `CCOC(=O)c1[nH]c(C#N)c(C(=O)OCC)c1C`, the growth inhibition in assay [1] (setting [7]) was 6%; in assay [1] (setting [8]), 76% (active); in assay [1] (at 50.0 µM), 4.15%; in assay [2] (setting [7]), 1%; in assay [2] (setting [8]), 23%; in assay [2] (at 50.0 µM), 26.4%. The growth inhibition is 3% in assay [3] (setting [7]); 17% in assay [3] (setting [8]); 33.8% in assay [3] (at 50.0 µM); 1% in assay [4] (setting [7]); 45% in assay [4] (setting [8]); 12.6% in assay [4] (at 50.0 µM). For the same compound, the growth inhibition in assay [5] (setting [7]) is 3%; in assay [5] (setting [8]), 48%; in assay [5] (at 50.0 µM), 53.2%; in assay [6] (setting [7]), 4%; in assay [6] (setting [8]), 66%; in assay [6] (at 50.0 µM), 10%.
For `Cc1ccc2cccc(OC(=O)Nc3cccc(C(F)(F)F)c3)c2n1`, the growth inhibition in assay [1] (setting [7]) is 50%; in assay [1] (setting [8]) it was 95% (active); in assay [1] (at 50.0 µM), 91.4% (active); in assay [2] (setting [7]) it was 39%; in assay [2] (setting [8]), 98% (active); in assay [2] (at 50.0 µM), 89.9% (active). The growth inhibition in assay [3] (setting [7]) is 50%; in assay [3] (setting [8]), 100% (active); in assay [3] (at 50.0 µM), 91.1% (active); in assay [4] (setting [7]) it was 38%; in assay [4] (setting [8]) it was 98% (active); in assay [4] (at 50.0 µM), 91% (active). For the same compound, the growth inhibition in assay [5] (setting [7]) was 42%; in assay [5] (setting [8]), 98% (active); in assay [5] (at 50.0 µM), 90.9% (active); in assay [6] (setting [7]) it was 50%; in assay [6] (setting [8]), 98% (active); in assay [6] (at 50.0 µM), 92.5% (active).
On to `C=CCO/N=C/c1cc(NC(=S)c2ccoc2C)ccc1Cl`, for which the growth inhibition in assay [1] (setting [7]) was 13%; in assay [1] (setting [8]), 86% (active); in assay [1] (at 50.0 µM), 83.9% (active); in assay [2] (setting [7]), 6%; in assay [2] (setting [8]) it was 86% (active); in assay [2] (at 50.0 µM), 85.5% (active). Further, the growth inhibition was 1% in assay [3] (setting [7]); 85% (active) in assay [3] (setting [8]); 83.2% (active) in assay [3] (at 50.0 µM); -11% in assay [4] (setting [7]); 80% (active) in assay [4] (setting [8]); 84.3% (active) in assay [4] (at 50.0 µM). Also, the growth inhibition in assay [5] (setting [7]) was -4%; in assay [5] (setting [8]), 90% (active); in assay [5] (at 50.0 µM), 80.4% (active); in assay [6] (setting [7]), 4%; in assay [6] (setting [8]), 91% (active); in assay [6] (at 50.0 µM), 76.7% (active).
For the compound `O=[N+]([O-])c1ccc(Oc2ccccc2Cl)c([N+](=O)[O-])c1`, the growth inhibition in assay [1] (setting [7]) is 13%; in assay [1] (setting [8]), 96% (active); in assay [1] (at 50.0 µM) it was 4.1%; in assay [2] (setting [7]), -25%; in assay [2] (setting [8]), 95% (active); in assay [2] (at 50.0 µM), 38.1%. Besides, the growth inhibition was 27% in assay [3] (setting [7]); 97% (active) in assay [3] (setting [8]); 63.1% in assay [3] (at 50.0 µM); 3% in assay [4] (setting [7]); 86% (active) in assay [4] (setting [8]); 17.9% in assay [4] (at 50.0 µM). Besides, the growth inhibition was 7% in assay [5] (setting [7]); 97% (active) in assay [5] (setting [8]); 44.7% in assay [5] (at 50.0 µM); 29% in assay [6] (setting [7]); 97% (active) in assay [6] (setting [8]); 72.7% (active) in assay [6] (at 50.0 µM).
On to `NC(=S)N/N=C/c1ncccc1O`, for which the growth inhibition in assay [1] (setting [7]) is -157%; in assay [1] (setting [8]) it was -91%; in assay [1] (at 50.0 µM), 24.4%; in assay [2] (setting [7]), -50%; in assay [2] (setting [8]) it was 19%; in assay [2] (at 50.0 µM), 80.2% (active). Further, the growth inhibition in assay [3] (setting [7]) was -63%; in assay [3] (setting [8]), -30%; in assay [3] (at 50.0 µM), 7.55%; in assay [4] (setting [7]), -68%; in assay [4] (setting [8]), -73%; in assay [4] (at 50.0 µM), -23.4%. Also, the growth inhibition in assay [5] (setting [7]) is -74%; in assay [5] (setting [8]), -78%; in assay [5] (at 50.0 µM) it was -7.5%; in assay [6] (setting [7]), -123%; in assay [6] (setting [8]), -101%; in assay [6] (at 50.0 µM) it was 21.4%.
Regarding `CCCN(CCC)C(=O)c1ccc(C)cc1`, the growth inhibition is 1% in assay [1] (setting [7]); 21% in assay [1] (setting [8]); 4.3% in assay [1] (at 50.0 µM); 2% in assay [2] (setting [7]); 5% in assay [2] (setting [8]); 97.9% (active) in assay [2] (at 50.0 µM). Also, the growth inhibition in assay [3] (setting [7]) is 2%; in assay [3] (setting [8]) it was 5%; in assay [3] (at 50.0 µM) it was 0.05%; in assay [4] (setting [7]) it was 3%; in assay [4] (setting [8]) it was 24%; in assay [4] (at 50.0 µM), -17.1%. The growth inhibition in assay [5] (setting [7]) is 3%; in assay [5] (setting [8]), 28%; in assay [5] (at 50.0 µM), 2.9%; in assay [6] (setting [7]), -3%; in assay [6] (setting [8]), 17%; in assay [6] (at 50.0 µM) it was 7.2%.
Take `S=C1NC2=C(COc3ccccc32)C(c2ccc(Cl)cc2)N1` (stereo not given): the growth inhibition was 59% in assay [1] (setting [7]); 97% (active) in assay [1] (setting [8]); 89.6% (active) in assay [1] (at 50.0 µM); 70% (active) in assay [2] (setting [7]); 98% (active) in assay [2] (setting [8]); 92.5% (active) in assay [2] (at 50.0 µM). The growth inhibition in assay [3] (setting [7]) is 85% (active); in assay [3] (setting [8]), 98% (active); in assay [3] (at 50.0 µM), 92.5% (active); in assay [4] (setting [7]) it was 69%; in assay [4] (setting [8]), 97% (active); in assay [4] (at 50.0 µM) it was 90.5% (active). The growth inhibition in assay [5] (setting [7]) is 92% (active); in assay [5] (setting [8]) it was 98% (active); in assay [5] (at 50.0 µM), 90.8% (active); in assay [6] (setting [7]), 86% (active); in assay [6] (setting [8]), 97% (active); in assay [6] (at 50.0 µM), 83.1% (active).
